This is a sample that favours compounds with a hit; in the whole collection about 19% have one here.
TDP1 cell CPT – DT40-hTDP1 cell growth loss with CPT; Potency, µM (doses to about 46.2 µM), without a hit: at the top dose activity change, negative = growth inhibition, usual class: inhibitors; chicken DT40 Tdp1-/-;hTDP1 cells + 20 nM CPT, ATP luminescence, 48 h; actives 12% (n = 420,000); AID 686979; note: nearly all actives have a fitted effect of over 55% in size
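Chicken DT40 Tdp1-/- cells stably complemented with human TDP1 were seeded at 400 cells/well in medium containing 20 nM camptothecin, exposed to pin-transferred compounds, and grown at 37 °C for at least 48 hr. Viability was read as ATP luminescence.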
TDP1 cell noCPT – qHTS for Inhibitors of human tyrosyl-DNA phosphodiesterase 1 (TDP1): qHTS in cells in absence of CPT; DT40 Tdp1-/- hTDP1 cells, no CPT, ATP luminescence, 48 h; Potency, µM (series often up to 46.2 µM), for inactives: at the top dose activity change, negative = growth inhibition, hits mostly inhibitors; actives 15% (n = 420,000); note: nearly all actives have a fitted effect of over 55% in size
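Luminescent ATP content (CellTiter-Glo) served as the growth readout. Knockout chicken DT40 cells expressing human TDP1 were exposed to compounds without camptothecin for a minimum 48 hr at 37 °C.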
HT1080NT lethal – kills 2HG-producing HT-1080-NT fibrosarcoma cells | actives 1.6% (n = 360,000) | AID 686970 | HT-1080-NT fibrosarcoma viability, CellTiter-Glo ATP luminescence, 48 h | Potency, µM (doses to about 46.1 µM), inactives show at the highest dose activity, negative = less viability, hits mostly cytotoxic;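 note: NT is the 2HG producing partner of a matched IDH1 knockdown line; 0% = DMSO-treated cells and -100% = media-only wells without cells; nearly all actives have a fitted effect of over 55% in size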
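Read-out is CellTiter-Glo luminescence after 10 minutes at room temperature, following 48 hours' compound treatment of HT-1080-NT cells (750 cells/well, RPMI, 5% FBS, 37 degrees C).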
KB-V1 MDR tox – kills drug-selected multidrug resistant KB-V1 cells; AID 1347076; KB-V1 MDR cells viability, CellTiter-Glo, 72 h; actives 3.4% (n = 400,000); Potency, µM (highest dose often 46.1 µM), most hits filed as cytotoxic; note: nearly all actives have a fitted effect of over 60% in size
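Drug-selected KB-V1 cells, grown in DMEM lacking phenol red with 10% FBS, receive compound titrations; after three days at 37 degrees C, surviving cell ATP is quantified by CellTiter-Glo luminescence and responses normalized and curve-fitted.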
KB-3-1 tox – KB-3-1 parental cell cytotoxicity; KB-3-1 viability, CellTiter-Glo ATP luminescence, 72 h; Potency, µM (doses to about 46.1 µM), usual class: cytotoxic; actives 1.4% (n = 400,000); AID 1347075; note: nearly all actives have a fitted effect of over 60% in size
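KB-3-1 parental drug-naive adenocarcinoma cells in DMEM/10% FBS, incubated 72 h at 37 C with pin-transferred compounds across a concentration series. Viability by CellTiter-Glo luminescence; concentration-response curves fitted after normalization.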
HT1080 IDH1KD tx – HT-1080 IDH1 knockdown cell toxicity (counter line) | HT-1080 IDH1 knockdown viability, ATP luminescence, 48 h | AID 686971 | actives 2% (n = 360,000) | Potency, µM (highest dose often 46.1 µM), inactives show top-dose activity, negative = toxicity, usual class: cytotoxic;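 note: 0% = DMSO wells and -100% = cell-free medium wells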
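% activity derives from luminescence (CellTiter-Glo), normalised to DMSO and no-cell wells. HT-1080-IDH1KD cells, 750/well, had 48 h compound exposure at 37 °C.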
Starred values were filed as active, the others as inactive; i = inactive; u = inconclusive; x = no result shown; [ ] = dose if it differs, or a comment. Calls come from the whole dose curve; as a rule, active = well fitted curve in the direction sought with a large enough effect; inconclusive = small, poorly fitted or top-dose-only effect, or another doubt; inactive = no such curve, though single readings can be large; an effect the other way counts as inactive or inconclusive. Unless noted, % is set by controls: 0 for no effect and ±100 for the full control effect; potency is the fitted concentration of half-maximal effect.

SMILES | TDP1 cell CPT | TDP1 cell noCPT | HT1080NT lethal | KB-V1 MDR tox | KB-3-1 tox | HT1080 IDH1KD tx
O=C1[C@H]2[C@@H](c3ccc(Cl)cc3)N3C(=O)N(c4cccc(Cl)c4)C(=O)[C@@]3(Cc3ccccc3)[C@H]2C(=O)N1C1CCCCC1 | 10.3µM* | 11.6µM* | 4.5% | i | i | 8.7%
CCOC(=O)C1=C(C)N(C[C@@H]2CC[C@@H](Cc3ccc(-c4ccccc4)cc3)O2)C(=O)NC1c1ccc(-c2ccccc2)cc1 (stereo not given in full) | u | u | 3.5% | i | i | 14.0%
CCOc1ccc(CNC(=O)c2ccc(Sc3ccc(C)cc3)c(NC(C)=O)c2)cc1 | u | 20.6µM* | 2.5% | u | i | -9.9%
COC(=O)Cn1c(=NC(=O)c2ccc(S(=O)(=O)N3CCOCC3)cc2)sc2cc(S(N)(=O)=O)ccc21 | -6.5% | -3.2% | 0.0% | u | i | -8.9%
COc1ccc(OCC(=O)NNC(=O)c2nn(C)c(=O)c3ccccc23)cc1 | 21.3% | -0.8% | 3.0% | i | i | 1.4%
Cc1ccc(C)c(/C=C(\C(=O)O)c2ccc(S(=O)(=O)N3CCCCC3)s2)c1 | 9.6% | -14.5% | -1.3% | i | i | 16.0%
COc1ccc2nc(-c3ccccc3)cc(C(=O)N3CCC3)c2c1 | 23.1µM* | 16.4µM* | -0.6% | i | i | -8.5%
Cc1cc(C)cc(C(=O)NCc2ccc3c(c2)OCO3)c1 | -29.9% | 14.7% | 8.0% | i | i | 6.5%
Cc1ccc(N2C(=O)CS(=O)C(c3ccccc3)C2=O)cc1C (stereo not given) | u | 14.6µM* | -8.9% | i | i | -11.4%
CC(C)C(=O)Nc1ccc(-c2nc3cccnc3o2)cc1 | 10.0% | -12.0% | -1.1% | u | i | 8.9%
C/C=C/COc1nc2c(c(=O)n(C)c(=O)n2C)n1C | 23.1µM* | 14.6µM* | 17.1% | i | i | 13.4%
Cc1cc(N/N=C/c2ccccc2Cl)nc(NCc2ccccc2)n1 | 4.61µM* | 4.11µM* | u | u | u | u
C=CCNC(=O)c1c(CSc2ccc(Cl)cc2)noc1C(=O)NCc1ccccc1 | u | u | -11.1% | i | i | -9.6%
CC(CC(=O)Nc1ccc(S(=O)(=O)Nc2ncccn2)cc1)c1ccccc1 (stereo not given) | 1.6% | -10.3% | 10.4% | i | i | 7.8%
CC(C)NC(=O)Cn1ccc2cc(S(=O)(=O)N3CCCCCC3)ccc21 | u | u | x | i | i | x
CN(C)C1=NC[C@H](Cc2ccccc2)N1CC1CCCC1 | 14.6µM* | 23.1µM* | -6.0% | i | i | -9.1%
Cc1c(C(=O)N2CCCC2(C)C(=O)NCC(C)C)oc2ccccc12 (stereo not given) | -15.1% | -15.1% | 16.6% | i | i | u
COc1cccc(NC(=O)CN(C)C(=O)c2ccc3ccccc3c2)c1 | -3.4% | 1.6% | 4.2% | 20.6µM* | i | -4.3%
COc1ccc(S(=O)(=O)N(CCO)c2ccccc2CN(C)C/C=C/c2ccc(Cl)cc2)cc1 | 11.6µM* | 14.6µM* | x | x | x | x
CCCN(CCC)S(=O)(=O)c1ccc(C(=O)OCCN2C(=O)c3cccc4c(N5CCOCC5)ccc(c34)C2=O)cc1 | u | u | 11.5% | 14.6µM* | i | 19.9%
Cc1nn(Cc2ccccc2)c(Cl)c1C(=O)NCc1ccc(C)n1C | -1.1% | -8.8% | 2.3% | 14.6µM* | i | 0.6%
NC1(C(=O)O)CC(C(=O)O)C1 (stereo not given) | -2.2% | -4.9% | x | x | x | x
N#Cc1c(N)nc(SCC(=O)NCCc2ccccc2)c(C#N)c1-c1cccs1 | -4.0% | -16.0% | u | i | i | -13.1%[9.24 µM]
CCOCCn1ccc2c(OCC(=O)Nc3ccccc3F)cccc2c1=O | u | u | -4.9% | i | i | -0.9%
CCOc1ccc(C(=O)NCC(c2cccs2)N(C)C)cc1OCC (stereo not given) | -27.1% | 0.3% | -4.7% | 23.1µM* | i | 5.1%
SMILES | TDP1 cell CPT | TDP1 cell noCPT | HT1080NT lethal | KB-V1 MDR tox | KB-3-1 tox | HT1080 IDH1KD tx
Fc1ccc(-c2csc(Nc3ccccn3)n2)c(F)c1 | u | u | u | u | 18.4µM* | u
CCN1C(C(=O)c2ccccc2)=C(OC(=O)C(C)C)c2ccccc2S1(=O)=O | 6.51µM* | 5.17µM* | x | u | u | x
Cc1ccc(-n2nnnc2SCC(=O)Nc2ncc(Cc3ccccc3Cl)s2)cc1 | 13.7% | -23.9% | 11.5% | i | i | 17.1%
CCn1cc(C(=O)O)c(=O)c2cc(F)c(N3CCN(C(=S)NC(=O)c4cccc(C)c4)CC3)cc21 | -23.5% | -17.3% | 21.4% | i | i | 22.7%
COCC(=O)Nc1ccc2c(c1)[C@@H]1C[C@H](CC(=O)OC)O[C@@H](CO)[C@@H]1O2 | 21.7% | 2.5% | 0.2% | i | i | 4.3%
CCNc1ncc2nc(-c3cccs3)c(=O)n(CCC#N)c2n1 | -17.0% | -12.7% | x | x | x | x
COc1cccc(NC(=O)c2ccc(CNS(=O)(=O)c3ccc4c(c3)C(C)(C)C(=O)N4C)cc2)c1 | u | 23.1µM* | x | x | x | x
CCC(C(=O)NCc1ccccc1)n1ncn2c(cc3occc32)c1=O (stereo not given) | -0.8% | -11.7% | x | i | i | x
COc1cc(CN2CCN(c3cccc(C)c3C)CC2)cc(OC)c1O | u | u | -11.5% | 18.4µM* | i | 0.2%
COC(=O)c1cncn1Cc1ccccc1 | 3.5% | 6.3% | 8.0% | i | i | 2.8%
CC(=O)Nc1ccccc1C(=O)N1CC2(C)CC1CC(C)(C)C2 (stereo not given) | -5.0% | -1.0% | 8.3% | i | i | 0.7%
O=C(O)CC(c1cccc([N+](=O)[O-])c1)N1Cc2ccccc2C1=O (stereo not given) | -0.5% | -1.4% | 12.3% | i | i | 16.8%
COc1ccc(C(=O)COC(=O)[C@@H](NS(=O)(=O)c2ccccc2)C(C)C)cc1 | -22.9% | u | 0.0% | x | x | -1.6%
COCCNc1oc(-c2ccccc2Cl)nc1S(=O)(=O)c1ccc(C)cc1 | u | u | 1.8% | x | x | -1.5%
CC(C)(C)OC(=O)NCCCC[C@H](NC(=O)c1nc[nH]c1C(=O)NCC(=O)OCc1ccccc1)C(=O)OC(C)(C)C | 14.6µM* | u | -6.5% | i | i | -18.4%
NS(=O)(=O)c1ccc(CCNC(=O)c2ccc3nc(CCc4ccccc4)oc3c2)cc1 | u | -8.4% | x | x | x | x
CC1=C(C(=O)N(C(C)C)C(C)C)CC(CC(=O)NCCc2ccccn2)C(=O)N1Cc1ccc(C(C)(C)C)cc1 (stereo not given) | 16.4µM* | u | -15.4% | i | i | -4.1%
CC(C)(C)N(Cc1ccccc1)C(=O)CN1C(=O)c2ccccc2S1(=O)=O | u | 20.6µM* | 12.7% | i | i | 18.6%

Screens: PubChem, National Center for Advancing Translational Sciences (NCATS)
